# PubChem BioAssay (NCATS)
# Inconclusive results are not listed. Calls of active or inactive are those of the source. Calls follow the shape of the dose curve; as a rule, active = well fitted inhibition curve with a large enough effect; inconclusive = small, poorly fitted or top-dose-only effect; inactive = no such curve, though single readings can be large or run the other way.
# Assay: BET inhibitor-based combinations targeting novel dependencies in MECOM-rearranged (r) AML: SET-2 cell line (AID 2202231); also: nearly all actives have a fitted effect of over 35% in size
# Conditions: SET-2 AML cells viability, CellTiter-Glo luminescence, 48 h; viability: stronger effect = lower value, series mostly up to about 46 µM
# Source text: Ecotropic viral insertion site 1 (EVI1) is located on chromosome 3q26.2 as part of the MECOM (MDS and EVI1 complex) locus. Under normal hematopoiesis, EVI1 is a regulator of hematopoietic stem cell maintenance and self-renewal and EVI1 levels decrease as the cells differentiate. In approximately 5-10% of de novo acute myeloid leukemia (AML) EVI1 is aberrantly expressed, including Chromosomal inv(3)(q21;q26.2) or t(3;3)(q21;q26.2) alterations (MECOM-r) that account for about 50% of AML with EVI1 overexpression 31. AMLs with high levels of EVI1 have a poor prognosis and an overall survival time averaging between 10-14 months. EVI1 overexpression confers resistance in leukemia cells, highlighting the need to develop new targeted therapies for EVI1 overexpressing AMLs.
# Here, we performed an unbiased chemical drug screening by evaluating the single agent activity of a collection of 2,480 oncology-focused, approved and investigational drugs (NCATS Mechanism Interrogation Plates, MIPE v5.0) against a panel of seven AML cell lines. These included four MECOM-r cell-lines (AML-191, AML-194, UCSD-AML1 and HNT-34) and three non-MECOM-r AMLs (MV4-11, OCI-AML3 and SET-2). Exploiting the mechanistic redundancy built in the library, we identified target-level sensitivities in MECOM-r AML cells and relative activity as compared to other AML subtypes.
# A collection of 2480 mechanistically annotated dugs (MIPE v5.0) was used to screen four 3q26.2 rearranged AML cell lines and three non-3q26.2 rearranged AML cell lines. This library purposely exploits redundancy by including multiple inhibitors of key onco-targets, while simultaneously encompassing mechanistic diversity, targeting more than 800 distinct mechanisms of action. Briefly, cells were seeded in 5 uL of growth media using a Multidrop Combi dispenser into 1536 well white polystyrene tissue culture treated plates (Corning) at a density of 500cells/well. For each cell-line, for each of the 2480 drugs in MIPE v5.0 library, an 11-point dose curve was generated via a 1536 pin-tool. Plates were incubated for 48 hr at standard incubator conditions, covered by a stainless steel gasketed lid to prevent evaporation. Cell viability was determined by luminescence based, Cell Titer Glo assay (Promega). In detail, 3 uL of Cell Titer Glo were added to each well and plates were incubated at room temperature for 15 min with a stainless-steel lid in place. Luminescence readings were taken using a Viewlux (PerkinElmer) with a 2 s exposure time per plate. Compound dose-response curves were normalized to DMSO and empty well controls on each plate. Quantitative drug activity data from dose-response curves was determined utilizing area Under the Curve (AUC) and Z-transformed AUC (Z-AUC, a mean-centering transformation applied to each individual cell-line screened).
# Potency is read from the fitted curve at half-maximal effect.
SMILES,Potency,viability
CN1c2ccccc2C(=O)N2CCc3c([nH]c4ccccc34)C21 (stereo not given),5.25 µM (active),
COc1cc(NC(=O)c2ccc(-c3ccc(Cl)cc3)o2)cc(OC)c1,,110% (inactive)
C[C@@H]1COCCN1c1cc(=O)n2c(n1)N(Cc1cncc(Cl)c1)[C@H](C(F)(F)F)CC2,,106% (inactive)
CN(C)CCc1c[nH]c2ccc(CS(=O)(=O)N3CCCC3)cc12,,115% (inactive)
CN(C)S(=O)(=O)c1ccc2c(c1)C(=Cc1cc3c([nH]1)CCCC3)C(=O)N2,,101% (inactive)
Fc1ccc2[nH]ccc2c1-c1nc(N2CCOCC2)c2sc(CN3CCN(CC4CC4)CC3)cc2n1,23.5 µM (active),
CC[C@@H](C)Nc1cc(C(=O)NC2CC3CC[C@@H](C2)N3c2ccc(C(=O)C3CC3)cn2)c(C)cc1C(N)=O (stereo not given in full),0.132 µM (active),
N#CN1CCC[C@@H](n2nc(-c3ccc(Oc4ccc(F)cc4F)cc3)c(C(N)=O)c2N)C1,,107% (inactive)
C[C@@H](Oc1cc(-c2cnn(C3CCNCC3)c2)cnc1N)c1c(Cl)ccc(F)c1Cl,10.5 µM (active),
N#Cc1ccnc(Nc2cc(C3CCN(C4COC4)CC3)cc(N3CCC(F)(F)C3)n2)c1,3.72 µM (active),
Cc1cccc(N(C)C(=S)Oc2ccc3ccccc3c2)c1,,85.9% (inactive)
Cc1cc(-c2cc(OC(=O)c3ccccc3)ccc2Cl)cc2nnc(Nc3ccc(OCCN4CCCC4)cc3)nc12,,115% (inactive)
C[C@]12C=CC(=O)C=C1CC[C@@H]1[C@@H]2C(=O)C[C@@]2(C)[C@H]1CC[C@]2(O)C(=O)CO,,109% (inactive)
O=C1CCC(N2C(=O)c3ccccc3C2=O)C(=O)N1 (stereo not given),,112% (inactive)
COc1ccc2nc3cc(Cl)ccc3c(Nc3cc(CN4CCCC4)c(O)c(CN4CCCC4)c3)c2n1,7.42 µM (active),
O=C(/C=C/C=C/c1ccc2c(c1)OCO2)N1CCCCC1,,96.4% (inactive)
CS(=O)(=O)c1ccc(Oc2cc(F)cc(C#N)c2)c2c1[C@H](O)C(F)(F)C2,,103% (inactive)
Cn1cc(-c2ccc3c(c2)CCN3C(=O)Cc2cccc(C(F)(F)F)c2)c2c(N)ncnc21,,105% (inactive)
CNc1nc(C)nc(N[C@H]2CCC[C@@H](C(=O)NCc3ccc(C#N)cc3C(F)(F)F)C2)n1,,108% (inactive)
Cc1cc(=O)oc2cc(O)ccc12,,111% (inactive)

SMILES,Potency,viability
CC(C)C[C@H](NC(=O)[C@@H](O)[C@H](N)Cc1ccccc1)C(=O)O,,104% (inactive)
CNc1nccc(-c2cccnc2Oc2cc(C(=O)Nc3cccc(C(F)(F)F)c3)ccc2C)n1,16.6 µM (active),
COc1ccc(-n2c(SCCCN3C(=O)c4cccc5cccc(c45)C3=O)nnc2-c2ccncc2)cc1,,102% (inactive)
OCCN1C[C@H](O)[C@@H](O)[C@H](O)[C@H]1CO,,115% (inactive)
O=C(O)CCc1ccc(NCc2cccc(Oc3ccccc3)c2)cc1,,117% (inactive)
CCN(CCO)CCCOc1ccc2c(Nc3cc(CC(=O)Nc4cccc(F)c4)[nH]n3)ncnc2c1,,100% (inactive)
CN1C(=O)c2sccc2N(C)c2nc(Nc3ccc(S(N)(=O)=O)cc3)ncc21,6.61 µM (active),
COc1ccc(-c2c(-c3ccc(O)cc3O)n[nH]c2C)cc1,,84% (inactive)
N#Cc1c(NC(=O)c2cccc3ccccc23)sc2c1CCCC2,0.525 µM (active),
O=c1c(O)c(-c2ccc(O)cc2O)oc2cc(O)cc(O)c12,,122% (inactive)
Nc1ncnc2c1C(=O)N(c1ccc(C3CCC(CC(=O)O)CC3)cc1)CCO2 (stereo not given),,105% (inactive)
Cc1c(-c2ccc(O)cc2)n(Cc2ccc(OCCN3CCCCCC3)cc2)c2ccc(O)cc12,23.5 µM (active),
CC[C@@H]1C(=O)N(C)c2cnc(Nc3ccc(C(=O)NC4CCN(C)CC4)cc3OC)nc2N1C1CCCC1,0.468 µM (active),
CC1=C(CO)C(=O)O[C@@H]([C@@H](C)[C@H]2CC[C@H]3[C@@H]4C[C@H]5O[C@]56[C@@H](O)C=CC(=O)[C@]6(C)[C@H]4CC[C@]23C)C1,0.59 µM (active),
COc1ccc(C2(C#N)CCC(C(=O)O)CC2)cc1OC1CCCC1 (stereo not given),,119% (inactive)
CC(COc1ccccc1)N(CCCl)Cc1ccccc1 (stereo not given),,99.7% (inactive)
CC1(C)CCC(CN2CCN(c3ccc(C(=O)NS(=O)(=O)c4ccc(NCC5CCOCC5)c([N+](=O)[O-])c4)c(Oc4cnc5[nH]ccc5c4)c3)CC2)=C(c2ccc(Cl)cc2)C1,,114% (inactive)
O=C(O)c1ccc2cc(-c3ccc(O)c(C45CC6CC(CC(C6)C4)C5)c3)ccc2c1,0.59 µM (active),
C[C@@H](c1ncncc1F)[C@](O)(Cn1cncn1)c1ccc(F)cc1F,,105% (inactive)
Nc1ncnc2c1ncn2[C@@H]1O[C@H](CO)[C@@H](O)[C@H]1O,,126% (inactive)
